High-throughput results from PubChem BioAssay.
PGE2 EP2 inh – inhibitors of human EP2 prostaglandin E2 receptor; P43116; C6 glioma cells expressing human EP2, cAMP TR-FRET; cells stimulated with saturating PGE2; inhibition, % at 25 µM; actives 0.52% (n = 260,000); AID 1422;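 active = percent inhibition above 40 after rounding to a whole number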;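 note: rat C6 glioma host cells with rolipram phosphodiesterase inhibitor present; the protocol text gives 20 µM as final concentration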
Target sequence (P43116 whole entry, looked up): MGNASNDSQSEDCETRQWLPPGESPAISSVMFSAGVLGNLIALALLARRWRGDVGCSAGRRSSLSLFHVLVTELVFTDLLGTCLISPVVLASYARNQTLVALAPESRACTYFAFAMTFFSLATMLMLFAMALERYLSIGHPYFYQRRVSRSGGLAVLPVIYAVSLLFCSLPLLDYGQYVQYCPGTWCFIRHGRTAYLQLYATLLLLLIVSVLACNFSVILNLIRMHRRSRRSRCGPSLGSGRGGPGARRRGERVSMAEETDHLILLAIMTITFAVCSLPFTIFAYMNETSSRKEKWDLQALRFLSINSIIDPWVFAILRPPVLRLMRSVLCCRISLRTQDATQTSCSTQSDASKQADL
CHT block – inhibitors of human choline transporter CHT; Q9GZV3; CHT-expressing cells, membrane potential dye, choline response; hits give low values; B-score at 10 µM; actives 0.86% (n = 310,000);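 active = B-score over 3 SD under the library average, and starting fluorescence ratio not unusually high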;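 note: choline stimulus applied at its EC90 after an EC20 pre-addition; B-score computed on integrated fluorescence ratio after choline addition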
CHT PAM – allosteric activators of human choline transporter CHT | CHT-expressing cells, membrane potential dye, choline EC20; hits give high values; LV-AA mutant CHT in HEK293 cells | B-score at 10 µM | actives 0.49% (n = 310,000) | AID 488977;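 active = initial fluorescence not abnormally high and integrated response B-score, plate-corrected, over 3 SD above library mean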
EP2 mod – modulates human prostaglandin E2 receptor EP2 signaling. EP2-expressing cells, cAMP HTRF FRET, PGE2 co-stimulation. induction, % at 25 µM. actives 0.83% (n = 260,000);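 active = compounds whose cAMP rise, as percent of the full-agonist control response, exceeds 60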;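 note: rat C6 glioma line stably carrying human EP2 under a CMV promoter; the protocol text gives 20 µM as final concentration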
Of the large screens only hits and unclear results are named; the others gave an inactive call; ! = not active in a repeat. Hits are enriched below; roughly 2% of the tested compounds scored in any of these assays.

Cn1c(=S)n(/N=C/c2ccc3c(c2)OCO3)c2ccccc21	EP2 mod 64.4
Cc1ccc2nc(N/N=C/c3cccc(C)n3)cc(C)c2c1	PGE2 EP2 inh 40.2 (no result: CHT block, CHT PAM)
CC(=O)c1ccc(NC(=O)CSc2nnc3c4c5c(sc4nc(C)n23)CC(C)CC5)cc1 (stereo unspecified)	none (no result: CHT block, CHT PAM)
c1ccc(Oc2nc(-c3cccnc3)nc3ccccc23)cc1	EP2 mod 86.6
CC(=O)Nc1ccc(NC(=O)C(=O)N2CCCCC2)cc1	none (no result: CHT block, CHT PAM)
O=C1Nc2ccccc2C1=Nc1ccc(S(=O)(=O)Nc2nccs2)cc1	PGE2 EP2 inh 46.0!
CCCn1cc(S(=O)(=O)c2ccccc2)c(=O)c2cc(CC)ccc21	none (no result: PGE2 EP2 inh, EP2 mod)
Oc1cc(-n2cccn2)c(O)cc1-n1cccn1	PGE2 EP2 inh 114.4
COc1ccc(CC(=O)NNC(=O)COc2ccc3ccccc3c2)cc1	PGE2 EP2 inh 102.8
CCOC(=O)c1c(-c2ccc(OCC)cc2)csc1NC(C)=O	EP2 mod 64.3 (no result: CHT block, CHT PAM)
NC(=O)c1ccc[n+]([C@@H]2O[C@H](COP(=O)([O-])OP(=O)(O)OC[C@H]3O[C@@H](n4cnc5c(N)ncnc54)[C@H](OP(=O)(O)O)[C@@H]3O)[C@@H](O)[C@H]2O)c1	EP2 mod 70.9 (no result: CHT block, CHT PAM)
COc1cc(NC(=O)c2cnc(N)s2)cc(C(=O)Nc2cccc(C(F)(F)F)c2)c1	PGE2 EP2 inh 52.6
CCOC(=O)c1cc(-c2cccs2)nc2c1c(C)nn2-c1ccccn1	none
COc1cc2ncnc(NCc3cccc(Cl)c3)c2cc1OC	none
CC1CC2(CCCCC2)Nc2c1ccc1ccccc21 (stereo unspecified)	EP2 mod 63.0
Cc1cc(NC(=O)CSc2nc3c(c(-c4cccnc4)c2C#N)CCC3)no1	PGE2 EP2 inh 49.2
COc1cc2c(cc1OC)C(C)N(C(=O)c1ccccc1)CC2 (stereo unspecified)	none (no result: CHT block, CHT PAM)
O=C(NC1(c2cccc(F)c2)CCCC1)c1cc(-c2ccccn2)n[nH]1	none (no result: CHT block, CHT PAM)
O=C(Nc1nnc(-c2ccccc2)o1)c1nc2ccccc2s1	PGE2 EP2 inh 45.1
O=C(CCN1CCCCC1c1cccnc1)NCc1ccccc1 (stereo unspecified)	none
CCN(CC(=O)NC(C)C)Cc1nc2c(Br)cc(Br)cc2c(=O)[nH]1	EP2 mod 65.2
c1ccc(CCc2nc(-c3ccccc3)no2)cc1	none
CCCCC[C@H](O)/C=C/C1=C(CCCCCCC(=O)O)C(=O)CC1	EP2 mod 88.6
Cc1nc(N2CCN(C(=O)c3ccco3)CC2)c(C#N)c2c1CCCC2	none (no result: PGE2 EP2 inh, EP2 mod)
O=C(N/N=C/c1ccccn1)c1cc(-c2ccc3ccccc3c2)n[nH]1	PGE2 EP2 inh 51.0
CCOC(=O)c1c(-c2cccs2)csc1N	none
CS(=O)(=O)N1CCN(c2ccc(NC(=O)c3cccc(Cl)c3)cc2)CC1	none (no result: CHT block, CHT PAM)
N=C(N)SCCc1ccncc1	PGE2 EP2 inh 47.7 (no result: CHT block, CHT PAM)
O=C1C(=O)c2c(C(=O)c3ccccc3)coc2-c2ccccc21	PGE2 EP2 inh 45.0
O=C(NCc1cccnc1)c1cn(Cc2ccccc2)nn1	none (no result: CHT block, CHT PAM)
O=C(Nc1nc(=S)ss1)c1ccc(Cl)cc1Cl	CHT block -9.22
CN(C)S(=O)(=O)Oc1cccc(C(=O)Nc2ccc(Cl)c(Cl)c2)c1	PGE2 EP2 inh 39.7
Cc1ccc(-c2cc(C(=O)N/N=C/c3c[nH]c4ccccc34)[nH]n2)cc1	PGE2 EP2 inh 57.7 (no result: CHT block, CHT PAM)
Cc1oc2c(c1C(=O)O)C(=O)c1ccccc1C2=O	none
Cc1ccc(CN(Cc2ccc3ncccc3c2)CC2CCCO2)o1 (stereo unspecified)	none (no result: CHT block, CHT PAM)
CC(=O)Nc1cc(NC(=O)c2ccco2)ccc1C	none (no result: CHT block, CHT PAM)
CN(C)CCCCN1CCc2c(n(C)c3ccccc23)C1=O	PGE2 EP2 inh 50.0 (no result: CHT block, CHT PAM)
Cc1ccc(C)c(/C(O)=C2/C(=O)C(=O)N(CCCN3CCOCC3)C2c2ccco2)c1 (stereo unspecified)	none (no result: CHT block, CHT PAM)
CN1CCC[C@H]1c1cccnc1.O=C(O)c1ccccc1O.O=C([OH2+])c1ccccc1O.O=C([OH2+])c1ccccc1O.O=C([OH2+])c1ccccc1O.[Mn]	PGE2 EP2 inh 41.9 (no result: CHT block, CHT PAM)
Cc1cc(S(=O)(=O)N(C)Cc2ccccc2)ccc1-n1cnnn1	none (no result: CHT block, CHT PAM)
Cc1cccc(Oc2nc(-c3ccccn3)nc3ccccc23)c1	none
COc1ccc(-c2nc3ccccc3n2Cc2ccc(C)cc2)cc1	EP2 mod 62.4
COc1ccccc1CNC(=O)c1cccc(-c2ccc(C)c3ccccc23)n1	none (no result: PGE2 EP2 inh)
